The nature of assay [1]: NCI Yeast Anticancer Drug Screen. Data for the rad50 strain (AID 155).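 Also: 0% = growth of vehicle-only cultures of the same strain.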 To be noted: S. cerevisiae rad50 strain growth inhibition, active compounds read high. An outline of the steps:
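Vehicle-treated cultures provide the reference for the growth inhibition reported for compound-exposed, repair-deficient yeast.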

The nature of assay [2]: NCI Yeast Anticancer Drug Screen. Data for the mec2-1 strain (AID 157). The following applies: S. cerevisiae mec2-1 strain, active compounds read high. An outline of the steps:
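Test agents were screened against the mec2-1 yeast strain, with defined DNA repair or cell cycle alteration. Growth was scored as inhibition against vehicle-only controls.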

Assay [3] in a line: NCI Yeast Anticancer Drug Screen. Data for the sgs1 mgt1 strain (AID 161).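 Also: 0% = growth of cultures given vehicle only.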 To be noted: S. cerevisiae sgs1 mgt1 strain, active compounds read high. An outline of the steps:
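Test agents were incubated with a DNA-repair-mutant yeast strain. Growth was then read and compared against vehicle-treated controls.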

A short description of assay [4]: NCI Yeast Anticancer Drug Screen. Data for the cln2 rad14 strain (AID 165).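 Also: 0% = growth equal to vehicle treated cultures.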 The following applies: S. cerevisiae cln2 rad14 strain, active compounds read high. An outline of the steps: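 Growth of compound-exposed yeast (cln2 rad14 genotype) measured and expressed as inhibition relative to vehicle.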
Assay [5] in a line: NCI Yeast Anticancer Drug Screen. Data for the bub3 strain (AID 167). To be noted: S. cerevisiae bub3 mutant strain, active compounds read high. An outline of the steps: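 Mutant yeast screening strain plus compound; vehicle-treated cultures serve as the 0% inhibition reference.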
Assay [6] can be described thus: NCI Yeast Anticancer Drug Screen. Data for the mlh1 rad18 strain (AID 175). To be noted: S. cerevisiae mlh1 rad18 strain growth inhibition, active compounds read high. An outline of the steps: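 In this whole-cell yeast screen, a strain with altered DNA damage repair is challenged with compound, and its growth is measured against matched vehicle-treated controls.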
[7] abbreviates: at 5.0 µM (retest, dose inferred, filed as 0.5).
Where [8] appears, read: at 50.0 µM (retest, dose inferred, filed as 5.0).

From PubChem BioAssay (NCI) come the findings set out here.

About 79,000 compounds went through this panel and 15% of them were active in at least one assay; those are over-represented in the sample as a whole. Unmarked numbers belong to inactive results. Active and inactive are the calls of the source. Rule as the data show it: active = growth inhibition above about 70%; inactive = the rest.

As for `COC(=O)N(C[C@@H]1C=CCCC1)c1ccccc1I`, the growth inhibition in assay [1] (setting [7]) was 29%; in assay [1] (setting [8]), 66%; in assay [1] (at 50.0 µM), 88.3% (active); in assay [2] (setting [7]), 29%; in assay [2] (setting [8]), 61%; in assay [2] (at 50.0 µM) it was 91.2% (active). Moreover, the growth inhibition was 26% in assay [3] (setting [7]); 63% in assay [3] (setting [8]); 89.6% (active) in assay [3] (at 50.0 µM); 29% in assay [4] (setting [7]); 34% in assay [4] (setting [8]); 87.5% (active) in assay [4] (at 50.0 µM). Moreover, the growth inhibition in assay [5] (setting [7]) was 47%; in assay [5] (setting [8]), 74% (active); in assay [5] (at 50.0 µM) it was 91% (active); in assay [6] (setting [7]), 41%; in assay [6] (setting [8]) it was 70% (active); in assay [6] (at 50.0 µM), 89.9% (active).

For `Clc1ccccc1N1CCN(c2c3c(nc4ccccc24)CCCCC3)CC1`, the growth inhibition in assay [1] (setting [7]) is -4%; in assay [1] (setting [8]), 89% (active); in assay [1] (at 50.0 µM), 93.3% (active); in assay [2] (setting [7]), 11%; in assay [2] (setting [8]), 96% (active); in assay [2] (at 50.0 µM), 95.8% (active). The growth inhibition is 38% in assay [3] (setting [7]); 96% (active) in assay [3] (setting [8]); 94% (active) in assay [3] (at 50.0 µM); -13% in assay [4] (setting [7]); 91% (active) in assay [4] (setting [8]); 94.2% (active) in assay [4] (at 50.0 µM). The growth inhibition in assay [5] (setting [7]) is -10%; in assay [5] (setting [8]), 92% (active); in assay [5] (at 50.0 µM), 93.2% (active); in assay [6] (setting [7]) it was 42%; in assay [6] (setting [8]), 94% (active); in assay [6] (at 50.0 µM) it was 95.6% (active).

On to `NC(=O)C1CCCN1C(=O)C1CCCN(Cc2ccc(CN3CCCC(C(=O)N4CCCC4C(N)=O)C3)cc2)C1` (centres undefined), for which the growth inhibition in assay [1] (setting [7]) was -1%; in assay [1] (setting [8]) it was -5%; in assay [1] (at 50.0 µM), 91.5% (active); in assay [2] (setting [7]), 8%; in assay [2] (setting [8]), 1%; in assay [2] (at 50.0 µM), 74.2% (active). Also, the growth inhibition in assay [3] (setting [7]) is -10%; in assay [3] (setting [8]) it was -11%; in assay [3] (at 50.0 µM), 74.4% (active); in assay [4] (setting [7]), -13%; in assay [4] (setting [8]), 11%; in assay [4] (at 50.0 µM) it was 74.7% (active). The growth inhibition in assay [5] (setting [7]) is 16%; in assay [5] (setting [8]), 13%; in assay [5] (at 50.0 µM), 78.8% (active); in assay [6] (setting [7]) it was -10%; in assay [6] (setting [8]), -12%; in assay [6] (at 50.0 µM), 78.3% (active).

On to `O=C(CC(C(=O)O)c1c[nH]c2ccccc12)c1ccccc1` (centres undefined), for which the growth inhibition is -2% in assay [1] (setting [7]); -2% in assay [1] (setting [8]); 45.4% in assay [1] (at 50.0 µM); -3% in assay [2] (setting [7]); 7% in assay [2] (setting [8]); -18.6% in assay [2] (at 50.0 µM). Also, the growth inhibition in assay [3] (setting [7]) is -5%; in assay [3] (setting [8]) it was 0%; in assay [3] (at 50.0 µM) it was 56.8%; in assay [4] (setting [7]), -5%; in assay [4] (setting [8]), -63%; in assay [4] (at 50.0 µM), -16.6%. Besides, the growth inhibition in assay [5] (setting [7]) is -1%; in assay [5] (setting [8]) it was 7%; in assay [5] (at 50.0 µM), 93.8% (active); in assay [6] (setting [7]), -4%; in assay [6] (setting [8]), 1%; in assay [6] (at 50.0 µM), -0.1%.

As to `CC1SC2(C(=O)Nc3ccc(Br)cc32)N(c2ccc(Cl)cc2)C1=O` (centres undefined), the growth inhibition in assay [1] (setting [7]) is 13%; in assay [1] (setting [8]), 99% (active); in assay [1] (at 50.0 µM), 50.4%; in assay [2] (setting [7]) it was 2%; in assay [2] (setting [8]), 99% (active); in assay [2] (at 50.0 µM), 99.5% (active). The growth inhibition is -2% in assay [3] (setting [7]); 98% (active) in assay [3] (setting [8]); 56.1% in assay [3] (at 50.0 µM); -3% in assay [4] (setting [7]); 95% (active) in assay [4] (setting [8]); 90.8% (active) in assay [4] (at 50.0 µM). In addition, the growth inhibition in assay [5] (setting [7]) was 15%; in assay [5] (setting [8]) it was 99% (active); in assay [5] (at 50.0 µM), 96.9% (active); in assay [6] (setting [7]), 10%; in assay [6] (setting [8]), 99% (active); in assay [6] (at 50.0 µM), -8.55%.

Consider `CNC(=O)OCc1c(COC(=O)NC)c2n(c1C)-c1ccccc1CCC2`, for which the growth inhibition in assay [1] (setting [7]) was 23%; in assay [1] (setting [8]) it was 35%; in assay [1] (at 50.0 µM), 85.8% (active); in assay [2] (setting [7]), 11%; in assay [2] (setting [8]) it was 70% (active); in assay [2] (at 50.0 µM), 89.6% (active). Besides, the growth inhibition is 38% in assay [3] (setting [7]); 75% (active) in assay [3] (setting [8]); 90% (active) in assay [3] (at 50.0 µM); 38% in assay [4] (setting [7]); 56% in assay [4] (setting [8]); 88.9% (active) in assay [4] (at 50.0 µM). Besides, the growth inhibition in assay [5] (setting [7]) was 50%; in assay [5] (setting [8]) it was 77% (active); in assay [5] (at 50.0 µM), 87.5% (active); in assay [6] (setting [7]), 15%; in assay [6] (setting [8]), 43%; in assay [6] (at 50.0 µM) it was 87.6% (active).

Turning to `O=C(OCc1ccc2c(c1)OCO2)c1ccc(Cl)cc1`, the growth inhibition is 19% in assay [1] (setting [7]); 23% in assay [1] (setting [8]); -0.55% in assay [1] (at 50.0 µM); -4% in assay [2] (setting [7]); 68% in assay [2] (setting [8]); -4.55% in assay [2] (at 50.0 µM). The growth inhibition in assay [3] (setting [7]) is 9%; in assay [3] (setting [8]) it was 46%; in assay [3] (at 50.0 µM) it was -6.3%; in assay [4] (setting [7]) it was -43%; in assay [4] (setting [8]) it was -7%; in assay [4] (at 50.0 µM) it was 0.05%. In addition, the growth inhibition in assay [5] (setting [7]) is -1%; in assay [5] (setting [8]) it was 61%; in assay [5] (at 50.0 µM), 13.9%; in assay [6] (setting [7]), 4%; in assay [6] (setting [8]), 57%; in assay [6] (at 50.0 µM) it was -19.6%.

In the case of `COc1ccc(SSc2ccc(OC)n[n+]2[O-])[n+]([O-])n1`, the growth inhibition in assay [1] (setting [7]) is 98% (active); in assay [1] (setting [8]), 99% (active); in assay [1] (at 50.0 µM) it was 99.3% (active); in assay [2] (setting [7]), 98% (active); in assay [2] (setting [8]), 100% (active); in assay [2] (at 50.0 µM), 99.7% (active). Also, the growth inhibition in assay [3] (setting [7]) is 93% (active); in assay [3] (setting [8]), 99% (active); in assay [3] (at 50.0 µM), 98.8% (active); in assay [4] (setting [7]) it was 57%; in assay [4] (setting [8]) it was 97% (active); in assay [4] (at 50.0 µM), 98.3% (active). The growth inhibition was 59% in assay [5] (setting [7]); 99% (active) in assay [5] (setting [8]); 99.5% (active) in assay [5] (at 50.0 µM); 72% (active) in assay [6] (setting [7]); 99% (active) in assay [6] (setting [8]); 99.5% (active) in assay [6] (at 50.0 µM).
